USP1 inh: inhibitors of human USP1/UAF1 deubiquitinase; recombinant USP1/UAF1, Ub-Rhodamine cleavage fluorescence; Potency, µM (highest dose often 57.1 µM), without a hit: top-dose activity change, negative = inhibition, usual class: inhibitors; O94782; hit rate 0.23% among 390,000; also: potency is read from the fitted curve at half-maximal effect; nearly all actives have a fitted effect of over 60% in size
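USP1/UAF1 complex at 1 nM was preincubated with compound for 15 min at room temperature, then Ub-Rho substrate (150nM final) was added. Fluorescence (480/540 nm) was read kinetically, 6 reads every 60 seconds.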
PLK1 PBD block: inhibitors of human PLK1 polo-box domain binding; P53350; Plk1 PBD binding of FITC phosphopeptide, fluorescence polarization; Potency, µM, inactives show max response, negative = inhibition, usual class: inhibitors; hit rate 2.8% among 360,000; also: potency is read from the fitted curve at half-maximal effect; series mostly up to about 57 µM; nearly all actives have a fitted effect of over 65% in size
PI5P4Ka inh: PI5P4K alpha (human) kinase inhibition | P48426 | hit rate 1.2% among 330,000 | max response, % | PI5P4Kalpha enzyme, ADP-Glo luminescence, 60 min; stronger effect = lower value | AID 652105; active = max response of -50% or lower; inconclusive = between -30% and -50%; inactive = -30% or higher; also: value at the top dose of about 77 µM
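Reactions run in 0.038 M HEPES pH 7.4, 0.28 mM EGTA, 0.1% CHAPS and 5% DMSO, with PI5P4Kalpha, substrate, compound and 5 microM ATP final, one hour at room temperature. Readout is ADP-Glo luminescence.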
WRN inhibitor: WRN helicase (human) inhibition; hit rate 0.46% among 360,000; WRN helicase unwinding, fluorescent forked duplex, kinetic; Potency, µM (titrated, usually from 114 µM), inactives show at the top dose activity change, negative = inhibition, usual class: inhibitors; AID 651768; Q14191; also: potency is read from the fitted curve at half-maximal effect; nearly all actives have a fitted effect of over 55% in size
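Kinetic fluorescence helicase assay: unwinding of a quenched forked DNA duplex (100 nM final) with 2 mM ATP final raises red fluorescence (525/598 nm). Compounds sat 15 min at room temperature with 20 nM WRN beforehand.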
USP2a block: inhibitors of human ubiquitin-specific protease USP2a; hit rate 0.01% among 330,000; AID 463254; Potency, µM (series often up to 38.3 µM), without a hit: at the top dose activity change, negative = inhibition, actives largely listed as inhibitors; USP2 core, Ub-CHOP2 coupled fluorogenic reporter, 485/531;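 also: potency is read from the fitted curve at half-maximal effect; plate controls were DMSO wells for no effect and full inhibition by NEM control for full effect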
Target sequence (O75604 whole entry, looked up): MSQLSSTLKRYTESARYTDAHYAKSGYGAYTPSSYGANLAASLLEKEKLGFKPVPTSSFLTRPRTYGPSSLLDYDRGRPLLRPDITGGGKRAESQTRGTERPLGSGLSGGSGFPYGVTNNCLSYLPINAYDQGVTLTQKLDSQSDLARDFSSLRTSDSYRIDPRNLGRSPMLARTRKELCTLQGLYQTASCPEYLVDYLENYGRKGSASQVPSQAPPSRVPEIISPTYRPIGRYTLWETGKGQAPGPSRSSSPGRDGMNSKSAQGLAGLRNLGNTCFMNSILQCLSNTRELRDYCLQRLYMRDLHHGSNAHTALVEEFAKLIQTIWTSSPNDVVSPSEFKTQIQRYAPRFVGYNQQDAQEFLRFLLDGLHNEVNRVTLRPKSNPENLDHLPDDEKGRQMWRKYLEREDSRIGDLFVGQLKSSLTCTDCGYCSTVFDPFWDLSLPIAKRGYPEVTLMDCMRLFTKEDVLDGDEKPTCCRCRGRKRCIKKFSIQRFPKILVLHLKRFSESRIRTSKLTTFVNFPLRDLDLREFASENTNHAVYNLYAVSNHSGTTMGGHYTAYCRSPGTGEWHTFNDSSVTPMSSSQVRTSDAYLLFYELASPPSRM
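USP2 core (10nM final) preincubated 30min RT with compound in 20mM Tris-HCl pH 8.0, 2mM CaCl2, 2mM beta-mercaptoethanol, 0.05% CHAPS; 25nM Ub-CHOP2 plus 25nM reporter substrate added, fluorescence (Ex485/Em531) read after 60min.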
Numbers without * were called inactive; ? = inconclusive; · = no result given; [ ] = remark or other dose. Sampled rows, rich in hits. Any-hit rate of the full collection: about 3.3%. Unless noted, calls follow the shape of the dose curve; as a rule, active = well fitted curve in the direction sought with a large enough effect; inconclusive = small, poorly fitted or top-dose-only effect, or another doubt; inactive = no such curve, though single readings can be large; an effect the other way counts as inactive or inconclusive. Unless noted, % is scaled to controls: 0 for no effect and ±100 for the full control effect.

SMILES	USP1 inh	PLK1 PBD block	PI5P4Ka inh	WRN inhibitor	USP2a block
O=C(c1cccn(Cc2ccc(C(F)(F)F)cc2)c1=O)N1CCOCC1	-7.3%	26.7µM*	-3.6	-5.9%[57.1 µM]	-0.6%
COc1cc(NC(=S)NCCC(c2ccccc2)c2ccccc2)cc(OC)c1	?	32.9%	12.5	39.8µM*	-13.8%
COc1ccc(C=C(C#N)C(=O)c2ccccc2)cc1	·	6.7µM*	-1.3	-12.0%	·
COc1cccc(CN(C(=O)COc2ccccc2[N+](=O)[O-])C2CCS(=O)(=O)C2)c1 (centres undefined)	0.4%	23.8µM*	-20.4	-11.2%	-0.1%
COc1ccccc1OCC(=O)Nc1cc(S(=O)(=O)N2CCOCC2)ccc1N1CCCCC1	-16.2%	23.8µM*	-15.5	-10.3%	-1.9%
O=C1ON=C(c2ccccc2)/C1=C\c1ccco1	?	9.47µM*	0.3	-6.1%	-0.5%
COC(=O)c1ccc(/C=N/NC(=S)NC(C)C)cc1	-21.2%	13.4µM*	-22.4	10.2%	1.0%
O=C(O)c1ccc(CSCc2ccccc2Cl)o1	-17.3%	21.2µM*	-17.5	2.6%	1.5%
O=c1c(S(=O)(=O)c2ccccc2)cn(Cc2ccccc2)c2cc(N3CCOCC3)c(F)cc12	-9.3%	·	·	·	·
Cc1ccc(CNC(=O)CN2C(=O)C3(SCC(=O)N3c3cc(C)cc(C)c3)c3ccccc32)cc1 (centres undefined)	-17.3%	·	·	·	·
Cc1ccc2oc(=O)c3cnn(CC(=O)Nc4cccc(C(F)(F)F)c4)c3c2c1	-15.8%	·	·	·	·
O=C(CSc1nnc(-c2cccnc2)n1-c1ccccc1)Nc1ccccn1	-12.5%	3.36µM*	?	2.6%	2.6%
CCOC(=O)c1cccc(Nc2ccc3cc(S(=O)(=O)N4CCCCC4)ccc3n2)c1	-2.4%	·	·	·	·
O=C(NC(=S)Nc1ccccc1C(=O)O)c1cncc(Br)c1	-12.8%	9.47µM*	?	?	0.1%
CC1=CC2=NC(=O)CC(C)(C(=O)N(CC(=O)NC3CCCC3)c3cc(C)cc(C)c3)N2C=C1 (centres undefined)	-17.5%	26.7µM*	-16.5	6.9%	0.9%
Cc1ccc(C(=O)/C=C/c2ccc(-c3ccccc3[N+](=O)[O-])o2)cc1	-9.1%	-13.6%	·	-6.9%[57.1 µM]	-1.4%
Cc1n[nH]c(=O)nc1NCC1CCCO1 (centres undefined)	4.8%	26.7µM*	3.9	3.7%	-0.4%
O=C1c2ccccc2NC(c2ccccn2)N1c1ccccc1F (centres undefined)	-9.1%	-5.9%	·	8.0%	-0.4%
CC(=O)Nc1ccc(S(=O)(=O)NCC(=O)N2CCN(S(=O)(=O)c3cccs3)CC2)cc1	-7.0%	15µM*	1.7	0.8%	0.4%
Cc1ccc(-n2c(N)c(C(=O)NCc3cccnc3)sc2=S)cc1	-8.2%	28.2µM*	-1.7	-3.3%	-6.3%
Cc1ccc(C)n1Cc1ccc(C(=O)O)cc1	25.1µM*	2.99µM*	·	2.82µM*	?
CN(C)c1ccc(C(=S)NC2CCCCC2)cc1	-5.3%	13.4µM*	-4.6	3.4%	-1.7%
COc1ccc(C(CC(=O)O)NS(=O)(=O)c2ccc3c(c2)N(C(C)=O)CC(C)O3)cc1 (centres undefined)	-9.6%	26.7µM*	-2.3	-8.9%	1.8%
CC(=O)c1cccc(NC(=S)Nc2cccc3ccccc23)c1	?	-17.6%	-7.8	16.1%	2.2%
O=[N+]([O-])c1ccccc1S(=O)(=O)Oc1ccc(C(=S)N2CCOCC2)cc1	-11.7%	5.32µM*	-6.5	-6.6%	4.0%
SMILES	USP1 inh	PLK1 PBD block	PI5P4Ka inh	WRN inhibitor	USP2a block
Cc1cccc(NC(=O)c2cccc(N3C(=O)CCC3=O)c2)c1	-11.9%	-2.2%	0.8	6.9%	-0.6%
COc1ccc(NC(=S)NCCCCCC(=O)C[N+](=O)[O-])cc1	-25.6%	23.8µM*	-10.7	-7.1%[11.6 µM]	1.6%
O=C1C2CC=CCC2C(=O)N1Nc1ccccc1 (centres undefined)	-5.0%	2.1%	3.4	-8.7%	2.5%
CCc1ccc(C(=O)CSc2n[nH]c(C)n2)cc1	-4.9%	26.7µM*	-56.6*	0.5%	-0.8%
COc1cc(C)ccc1OCCSc1nc2ccc(NC(=O)c3ccco3)cc2s1	-18.7%	·	·	·	·
COc1cc(Cl)c(C)cc1Nc1nc2ccccc2c2nnc(C)n12	-9.8%	·	·	·	·
Cc1ccc2nc(-c3cccs3)c(Nc3ccc4c(c3)OCCO4)n2c1	-11.0%	·	·	·	·
O=C(Nc1ccc2nc(SCC(=O)N3CCCC3)sc2c1)c1cccc(F)c1	-9.5%	·	·	·	·
O=C(CSc1nc2ccccc2c(=O)[nH]1)c1ccc(O)c(O)c1	0.5%	-17.2%	-56.0*	14.1µM*	3.2%
CCCc1nnc(SCc2ccc(OC)cc2)n1N	-2.0%	21.2µM*	-29.4	10.4%	2.8%
Cc1ccc(C(=O)NN(C)c2nc3ccccc3nc2C(F)(F)F)cc1	-6.6%	-1.8%	-1.1	2.6%	-0.4%
CCOc1ccc(C(=O)NC2CC(=O)N(c3ccc(C)cc3)C2)cc1OCC (centres undefined)	-23.6%	·	·	·	·
O=C(CSc1nccn1Cc1ccc(F)cc1)Nc1nc2ccccc2s1	-24.1%	·	·	·	·
O=C(Cn1sc2ccccc2c1=O)NC12CC3CC(CC(C3)C1)C2	-5.0%	2.99µM*	-90.5*	39.8µM*	0.8%
COCCNC(=O)C(C)OC(=O)C1=Cc2ccccc2OC1 (centres undefined)	-11.1%	-10.4%	-2.2	-2.6%	0.2%
COc1ccc(NC(=O)CCc2nc3c(C)nn(-c4ccc(C)cc4)c3n(C)c2=O)c(OC)c1	8.3%	·	·	·	·
CC(C)c1ccc(NC(=O)CSC2=Nc3ccccc3C3=NC(CC(=O)NCc4ccc(F)cc4)C(=O)N23)cc1 (centres undefined)	-8.2%	·	·	·	·
CC(C)C(=O)N1CCN(C2=NS(=O)(=O)c3ccccc32)CC1	3.1%	6.7µM*	-19.5	-1.1%	0.7%
CCCCC[C@@H]1C=C(C(=O)O)[C@H](c2ccc(Cl)c(Cl)c2)N1S(=O)(=O)c1ccc(C)cc1	?	26.7µM*	0.4	-13.8%	-19.8%
CC(C)C(C=Cc1ccccc1)=NNS(=O)(=O)c1ccccc1	·	-4.6%	-0.1	-3.9%	·
Cc1ccc(NC(=O)c2cnc(N3CCN(c4ccccn4)CC3)c3ccccc23)c(Br)c1	-7.3%	23.8µM*	7.3	-4.6%[57.1 µM]	-7.8%
COC(=O)C1=C(C)NC(=O)NC1c1ccc(OC)c(OC)c1 (centres undefined)	-3.2%	-10.7%	2.1	4.5%	·
Cc1sc2ncnc(SCC(=O)NC(=O)c3cccn3C)c2c1C	-14.2%	16.8µM*	?	-28.9%	6.5%
Cc1ccc(S(=O)(=O)N(CC(=O)N2CCc3ccccc3C2)c2ccc(C)c(C)c2)cc1	-8.1%	·	·	·	·
Cc1ccn2c(=O)cc(COc3cccc(NC(=O)Nc4cccc(Cl)c4C)c3)nc2c1	-18.2%	·	·	·	·

Bioassay records: PubChem BioAssay, National Center for Advancing Translational Sciences (NCATS)
